Data: PubChem BioAssay (NCATS)
Inconclusive results are not listed. The source made the active and inactive calls. Calls follow the shape of the dose curve; as a rule, active = well fitted inhibition curve with a large enough effect; inconclusive = small, poorly fitted or top-dose-only effect; inactive = flat fitted curve, though single readings scatter.

How the values were obtained:
Experiment in all cases: qHTS profiling for inhibitors of Plasmodium falciparum proliferation (AID 504749); also: nearly all actives have a fitted effect of over 60% in size
ATS95 = settings: P. falciparum in erythrocytes, SYBR Green DNA, 72 h; series mostly up to 12.8 µM
Outline: (§1)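 Quantitative HTS: compounds pinned into medium, infected erythrocytes added (0.3% parasitemia, 2.5% hematocrit), 72 h culture at 37 C under 5% CO2. Saponin/Triton lysis with SYBR Green I, overnight RT, then fluorescence read.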

C2A = settings: P. falciparum in erythrocytes, SYBR Green DNA, 72 h; series mostly up to 12.8 µM
Outline: as §1

CP215 = settings: P. falciparum in erythrocytes, SYBR Green DNA, 72 h; series mostly up to 28.7 µM
Outline: as §1

CP237 = settings: P. falciparum in erythrocytes, SYBR Green DNA, 72 h; series mostly up to 12.8 µM
Outline: as §1

CP238 = settings: P. falciparum in erythrocytes, SYBR Green DNA, 72 h; series mostly up to 12.8 µM
Outline: as §1

CP250 = settings: P. falciparum in erythrocytes, SYBR Green DNA, 72 h; series mostly up to 12.8 µM
Outline: as §1

CP256 = settings: P. falciparum in erythrocytes, SYBR Green DNA, 72 h; series mostly up to 12.8 µM
Outline: as §1

CP265 = settings: P. falciparum in erythrocytes, SYBR Green DNA, 72 h; series mostly up to 12.8 µM
Outline: as §1

CP266 = settings: P. falciparum in erythrocytes, SYBR Green DNA, 72 h; series mostly up to 28.7 µM
Outline: as §1

CP269 = settings: P. falciparum in erythrocytes, SYBR Green DNA, 72 h; series mostly up to 12.8 µM
Outline: as §1

CP325 = settings: P. falciparum in erythrocytes, SYBR Green DNA, 72 h; series mostly up to 12.8 µM
Outline: as §1

CP329 = settings: P. falciparum in erythrocytes, SYBR Green DNA, 72 h; series mostly up to 12.8 µM
Outline: as §1

CP335 = settings: P. falciparum in erythrocytes, SYBR Green DNA, 72 h; series mostly up to 12.8 µM
Outline: as §1

Dd2 = settings: P. falciparum in erythrocytes, SYBR Green DNA, 72 h; series mostly up to 12.8 µM
Outline: as §1

ECU = settings: P. falciparum in erythrocytes, SYBR Green DNA, 72 h; series mostly up to 12.8 µM
Outline: as §1

GB4 = settings: P. falciparum in erythrocytes, SYBR Green DNA, 72 h; series mostly up to 12.8 µM
Outline: as §1

P93_24 = settings: P. falciparum in erythrocytes, SYBR Green DNA, 72 h; series mostly up to 12.8 µM
Outline: as §1

PAD = settings: P. falciparum in erythrocytes, SYBR Green DNA, 72 h; series mostly up to 12.8 µM
Outline: as §1

PC26 = settings: P. falciparum in erythrocytes, SYBR Green DNA, 72 h; series mostly up to 12.8 µM
Outline: as §1

SC27B = settings: P. falciparum in erythrocytes, SYBR Green DNA, 72 h; series mostly up to 12.8 µM
Outline: as §1

Measured: Potency
Potency is read from the fitted curve at half-maximal effect.

Cc1cc(/C=C\c2ccc3cc(N(C)C)ccc3[n+]2C)c(C)n1-c1ccccc1
active: ATS95 1.58 µM | C2A 2.51 µM | CP215 3.22 µM | CP237 0.562 µM | CP238 1.58 µM | CP250 2.82 µM | CP256 1.58 µM | CP265 2.51 µM | CP266 2.87 µM | CP269 2.56 µM | CP325 2.56 µM | CP329 2.03 µM | CP335 0.572 µM | Dd2 0.398 µM | ECU 2.51 µM | GB4 3.22 µM | P93_24 0.708 µM | PAD 3.16 µM | PC26 3.61 µM | SC27B 2.51 µM
